Measured values reported in PubChem BioAssay (EPA / NIEHS).
Several values for one entry are separate records, joined by “and”; a condition that tells them apart may be missing. Identical values can stand only once. Results filed as inconclusive are left out. A structure can be active in one record and inactive in another. Activity calls are given as the source filed them. How the source made its calls, unless noted: active means hit-call score of the fitted dose curve at least 0.9, where 1 is the maximum; inactive means score below 0.9.

Legend:
[1] = molecular target: human RAR-related Orphan Receptor gamma (RORg), RORC (gene 6097) (UniProt P51449); experiment: ATG_RORg_TRANS: Attagene TRANS-FACTORIAL HepG2 Assay for human RAR-related Orphan Receptor gamma (RORg) (AID 2283011; active means hit-call score of the fitted dose curve at least 0.9, where 1 is the maximum)
Chain of human RAR-related Orphan Receptor gamma (RORg), RORC (gene 6097) (P51449 whole entry, looked up, the tested form may be a part): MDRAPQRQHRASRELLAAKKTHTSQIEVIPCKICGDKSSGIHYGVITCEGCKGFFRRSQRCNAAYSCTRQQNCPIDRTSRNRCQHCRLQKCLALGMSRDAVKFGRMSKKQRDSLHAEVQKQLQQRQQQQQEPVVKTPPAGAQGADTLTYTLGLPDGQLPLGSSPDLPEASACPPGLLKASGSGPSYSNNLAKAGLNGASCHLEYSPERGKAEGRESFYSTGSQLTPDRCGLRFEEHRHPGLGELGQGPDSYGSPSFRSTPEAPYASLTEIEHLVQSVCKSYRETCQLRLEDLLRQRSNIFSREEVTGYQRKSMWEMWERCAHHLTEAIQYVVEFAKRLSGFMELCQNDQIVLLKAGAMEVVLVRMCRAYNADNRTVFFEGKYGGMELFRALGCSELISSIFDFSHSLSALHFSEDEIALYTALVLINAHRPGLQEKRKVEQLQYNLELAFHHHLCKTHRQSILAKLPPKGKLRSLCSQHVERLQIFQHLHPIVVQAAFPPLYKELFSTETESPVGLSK
Outline: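 HepG2 cells transiently transfected with GAL4-UAS reporter units and chimeric RORg-Gal4 construct; after 24 h chemical exposure, reporter mRNA measured by RT-PCR with fluorescent capillary electrophoresis, gain of signal fitted against DMSO.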

[2] = molecular target: human Retinoid X Receptor beta (RXRb), RXRB (gene 6257) (UniProt P28702); experiment: ATG_RXRb_TRANS: Attagene TRANS-FACTORIAL HepG2 Assay for human Retinoid X Receptor beta (RXRb) (AID 2283013; active means hit-call score of the fitted dose curve at least 0.9, where 1 is the maximum)
Chain of human Retinoid X Receptor beta (RXRb), RXRB (gene 6257) (P28702 whole entry, looked up, the tested form may be a part): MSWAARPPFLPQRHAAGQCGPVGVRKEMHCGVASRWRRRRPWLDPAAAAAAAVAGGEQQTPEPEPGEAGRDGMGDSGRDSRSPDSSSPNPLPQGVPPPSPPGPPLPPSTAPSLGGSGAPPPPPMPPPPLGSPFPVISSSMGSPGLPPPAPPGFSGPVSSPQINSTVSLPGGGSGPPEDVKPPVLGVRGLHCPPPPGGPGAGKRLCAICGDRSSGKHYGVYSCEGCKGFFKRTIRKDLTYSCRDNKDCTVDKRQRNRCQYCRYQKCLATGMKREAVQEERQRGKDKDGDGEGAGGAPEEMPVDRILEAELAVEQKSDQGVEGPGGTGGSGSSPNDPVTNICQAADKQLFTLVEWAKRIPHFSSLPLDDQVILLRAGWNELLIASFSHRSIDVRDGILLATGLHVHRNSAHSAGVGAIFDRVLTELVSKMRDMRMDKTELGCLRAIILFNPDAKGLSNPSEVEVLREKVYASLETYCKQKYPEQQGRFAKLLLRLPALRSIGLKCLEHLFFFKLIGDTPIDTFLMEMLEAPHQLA
Outline: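 HepG2 cells transiently transfected with multiplexed reporter units driven by GAL4-UAS and exogenous chimeric NR-Gal4 proteins; treated 24 h. Reporter mRNA measured by RT-PCR, 6-FAM labelling and capillary electrophoresis; gain-of-signal fitted versus DMSO baseline.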

[3] = read-out: E-selectin (Homo sapiens) (UniProt P16581); experiment: BSK_3C_Eselectin: BioMAP Diversity Plus: 3C Assay for Eselectin Biomarker Activity (AID 2283015); details: primary human endothelial cells (HUVEC); actives raise or lower the signal;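 further: cell surface E-selectin protein quantified by ELISA 24 h after dosing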
Outline: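 Primary human umbilical vein endothelial cells (3C system), read 24 h after compound addition; E-selectin measured by ELISA. Bidirectional curve fitting against DMSO baseline; cytotoxicity by parallel SRB total-protein staining.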

[4] = read-out: Interleukin-1 alpha (IL1a), IL1A (gene 3552); experiment: BSK_BE3C_IL1a: BioMAP Diversity Plus: BE3C Assay for Interleukin-1 alpha (IL1a) Biomarker Activity (AID 2283016); details: primary human bronchial epithelial cells; actives raise or lower the signal
Outline: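 Human primary bronchial epithelial cells (BE3C system) were dosed with compound and IL-1a measured by ELISA 24 h later. Activity was fitted bidirectionally against DMSO baseline; cytotoxicity was tracked in parallel cultures by SRB total-protein staining.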

[5] = read-out: Monocyte Chemoattractant Protein-1 (MCP1), CCL2 (gene 6347); experiment: BSK_3C_MCP1: BioMAP Diversity Plus: 3C Assay for Monocyte Chemoattractant Protein-1 (MCP1) Biomarker Activity (AID 2283017); details: primary human endothelial cells (HUVEC); actives raise or lower the signal
Outline: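 Human umbilical vein endothelial cells (3C system) exposed to chemicals for 24 h; MCP-1 quantified by ELISA against the DMSO baseline with bidirectional fitting, and parallel SRB staining used to assess cytotoxicity.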

[6] = read-out: Monocyte Chemoattractant Protein-1 (MCP1), CCL2 (gene 6347); experiment: BSK_4H_MCP1: BioMAP Diversity Plus: 4H Assay for Monocyte Chemoattractant Protein-1 (MCP1) Biomarker Activity (AID 2283018); details: primary human endothelial cells (HUVEC); actives raise or lower the signal
Outline: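 Human umbilical vein endothelial cells (4H system) dosed with chemical; MCP-1 measured by ELISA 24 h after dosing. Bidirectional curve fitting against DMSO negative control as baseline; parallel SRB total-protein staining tracks overt cytotoxicity.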

[7] = read-out: Monokine induced gamma interferon (MIG), CXCL9 (gene 4283); experiment: BSK_3C_MIG: BioMAP Diversity Plus: 3C Assay for Monokine induced gamma interferon (MIG) Biomarker Activity (AID 2283021); details: primary human endothelial cells (HUVEC); actives raise or lower the signal
Outline: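 Primary human umbilical vein endothelial cells in the 3C system were exposed to chemical for 24 h, after which MIG was quantified by ELISA. Activity was fitted bidirectionally against DMSO as negative control and baseline.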

[8] = BSK_3C_SRB: Viability Assessment in the BioMAP Diversity Plus: 3C Assay (AID 2283023); details: primary human endothelial cells (HUVEC);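 further: fitted both ways against DMSO so a hit may be signal rise or drop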
Outline: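 Human umbilical vein endothelial cells in the 3C system, treated 24 h. Total protein measured by 0.1% sulforhodamine B staining after 10% TCA fixation, read at 560 nm; bidirectional fit versus DMSO.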

[9] = read-out: Matrix Metallopeptidase 1 (MMP1), MMP1 (gene 4312); experiment: BSK_BE3C_MMP1: BioMAP Diversity Plus: BE3C Assay for Matrix Metallopeptidase 1 (MMP1) Biomarker Activity (AID 2283024); details: primary human bronchial epithelial cells; actives raise or lower the signal
Outline: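 Primary human bronchial epithelial cells were dosed with test chemicals, and MMP1 levels were measured by ELISA 24 h later. Data were fitted bidirectionally against DMSO as the negative control and activity baseline.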

[10] = read-out: Pselectin, SELP (gene 6403); experiment: BSK_4H_Pselectin: BioMAP Diversity Plus: 4H Assay for Pselectin Biomarker Activity (AID 2283026); details: primary human endothelial cells (HUVEC); actives raise or lower the signal
Outline: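 Primary human umbilical vein endothelial cells were exposed to test chemical for 24 h, then cell-surface P-selectin was quantified by ELISA. Activity was fitted bidirectionally against DMSO as negative control and baseline.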

[11] = BSK_4H_SRB: Viability Assessment in the BioMAP Diversity Plus: 4H Assay (AID 2283027); details: primary human endothelial cells (HUVEC);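 further: cells exposed to compound for 24 h before staining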;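 on AC50: curves fitted both ways versus DMSO so AC50 may be loss or gain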
Outline: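 Absorbance at 560 nm of SRB-stained total protein served as the viability read-out in confluent primary human umbilical vein endothelium 24 h after chemical treatment. Curves were fitted bidirectionally against DMSO as negative control.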

[12] = BSK_BE3C_SRB: Viability Assessment in the BioMAP Diversity Plus: BE3C Assay (AID 2283028); details: primary human bronchial epithelial cells;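 on AC50: fitted both ways so AC50 may mark signal gain or loss versus DMSO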
Outline: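 Human bronchial epithelial primary cells in confluent culture, 24 h after chemical dosing; total protein by 0.1% SRB staining after 10% TCA fixation, read at 560 nm. Bidirectional fitting versus DMSO baseline.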

[13] = read-out: Thrombomodulin, THBD (gene 7056); experiment: BSK_3C_Thrombomodulin: BioMAP Diversity Plus: 3C Assay for Thrombomodulin Biomarker Activity (AID 2283029); details: primary human endothelial cells (HUVEC); actives raise or lower the signal
Outline: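 Primary human umbilical vein endothelial cells (3C system) were exposed to chemical for 24 h, then thrombomodulin levels were measured by ELISA. Activity was fitted bidirectionally against the DMSO negative control as baseline.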

[14] = molecular target: Retinoic acid receptor RXR-alpha (Homo sapiens) (UniProt P19793); experiment: ATG_RXRa_TRANS: Attagene TRANS-FACTORIAL HepG2 Assay for human Retinoid X Receptor alpha (RXRa) (AID 2283012; active means hit-call score of the fitted dose curve at least 0.9, where 1 is the maximum)
Chain of Retinoic acid receptor RXR-alpha (Homo sapiens) (P19793 whole entry, looked up, the tested form may be a part): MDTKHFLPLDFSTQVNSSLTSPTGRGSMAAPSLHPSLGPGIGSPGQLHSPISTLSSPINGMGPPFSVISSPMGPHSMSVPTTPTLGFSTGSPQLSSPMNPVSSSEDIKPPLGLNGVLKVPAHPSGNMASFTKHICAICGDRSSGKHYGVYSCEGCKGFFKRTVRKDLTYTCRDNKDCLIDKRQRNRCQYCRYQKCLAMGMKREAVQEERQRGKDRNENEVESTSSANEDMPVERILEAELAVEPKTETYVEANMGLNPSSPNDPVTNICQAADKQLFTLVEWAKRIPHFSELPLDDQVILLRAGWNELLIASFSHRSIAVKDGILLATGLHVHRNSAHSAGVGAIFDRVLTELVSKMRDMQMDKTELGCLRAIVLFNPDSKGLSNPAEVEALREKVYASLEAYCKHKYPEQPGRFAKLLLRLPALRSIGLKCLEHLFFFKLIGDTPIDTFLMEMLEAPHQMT
Outline: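 HepG2 cells transiently transfected with multiplexed GAL4-UAS reporter units and chimeric NR-GAL4 fusions, dosed 24 h. Reporter mRNA measured by RT-PCR, FAM labelling, HpaI digestion and capillary electrophoresis; gain-of-signal fitted relative to DMSO baseline.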

[15] = read-out: Human Leukocyte Antigen - DR isotype (HLADR), HLA-DRA (gene 3122); experiment: BSK_3C_HLADR: BioMAP Diversity Plus: 3C Assay for Human Leukocyte Antigen - DR isotype (HLADR) Biomarker Activity (AID 2283019); details: primary human endothelial cells (HUVEC); actives raise or lower the signal;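 further: ELISA of cell-surface HLA-DR on HUVEC 24 h after dosing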
Outline: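 HUVEC monoculture, HLA-DR measured by ELISA 24 h after chemical dosing. Fitted bidirectionally against DMSO baseline; parallel SRB staining assessed cytotoxicity, with 3C proliferation read by SRB at 48 h.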

[16] = read-out: Interleukin-8 (IL8), CXCL8 (gene 3576); experiment: BSK_3C_IL8: BioMAP Diversity Plus: 3C Assay for Interleukin-8 (IL8) Biomarker Activity (AID 2283020); details: primary human endothelial cells (HUVEC); actives raise or lower the signal
Outline: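 Primary human umbilical vein endothelial cells (3C system) were exposed to test chemical for 24 h, then IL-8 was quantified by ELISA. Responses were fitted bidirectionally against DMSO vehicle as baseline.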

[17] = molecular target: human Vitamin D Receptor (VDR), VDR (gene 7421) (UniProt P11473); experiment: ATG_VDR_TRANS: Attagene TRANS-FACTORIAL HepG2 Assay for human Vitamin D Receptor (VDR) (AID 2283022; active means hit-call score of the fitted dose curve at least 0.9, where 1 is the maximum)
Chain of human Vitamin D Receptor (VDR), VDR (gene 7421) (P11473 whole entry, looked up, the tested form may be a part): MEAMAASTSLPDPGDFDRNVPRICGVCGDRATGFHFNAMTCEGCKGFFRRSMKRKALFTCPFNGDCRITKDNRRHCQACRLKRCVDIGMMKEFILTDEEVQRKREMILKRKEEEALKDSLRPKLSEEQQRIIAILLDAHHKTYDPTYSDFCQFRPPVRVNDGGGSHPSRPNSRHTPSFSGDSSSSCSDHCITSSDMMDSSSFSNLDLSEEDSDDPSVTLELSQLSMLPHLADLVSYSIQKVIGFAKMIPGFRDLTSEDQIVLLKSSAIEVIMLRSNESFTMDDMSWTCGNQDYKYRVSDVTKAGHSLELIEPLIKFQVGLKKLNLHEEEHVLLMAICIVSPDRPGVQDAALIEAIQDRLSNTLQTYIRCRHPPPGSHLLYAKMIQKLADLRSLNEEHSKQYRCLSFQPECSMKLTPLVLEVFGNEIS
Outline: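 HepG2 cells were transiently transfected with GAL4-UAS reporter units and a chimeric VDR-Gal4 construct, then dosed for 24 hours. Reporter mRNA was quantified by RT-PCR, fluorescent labeling, HpaI digestion and capillary electrophoresis; gain of signal analysed vs DMSO.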

[18] = molecular target: human Thyroid Receptor alpha (THRa1), THRA (gene 7067) (UniProt P10827); experiment: ATG_THRa1_TRANS: Attagene TRANS-FACTORIAL HepG2 Assay for human Thyroid Receptor alpha (THRa1) (AID 2283014; active means hit-call score of the fitted dose curve at least 0.9, where 1 is the maximum)
Chain of human Thyroid Receptor alpha (THRa1), THRA (gene 7067) (P10827 whole entry, looked up, the tested form may be a part): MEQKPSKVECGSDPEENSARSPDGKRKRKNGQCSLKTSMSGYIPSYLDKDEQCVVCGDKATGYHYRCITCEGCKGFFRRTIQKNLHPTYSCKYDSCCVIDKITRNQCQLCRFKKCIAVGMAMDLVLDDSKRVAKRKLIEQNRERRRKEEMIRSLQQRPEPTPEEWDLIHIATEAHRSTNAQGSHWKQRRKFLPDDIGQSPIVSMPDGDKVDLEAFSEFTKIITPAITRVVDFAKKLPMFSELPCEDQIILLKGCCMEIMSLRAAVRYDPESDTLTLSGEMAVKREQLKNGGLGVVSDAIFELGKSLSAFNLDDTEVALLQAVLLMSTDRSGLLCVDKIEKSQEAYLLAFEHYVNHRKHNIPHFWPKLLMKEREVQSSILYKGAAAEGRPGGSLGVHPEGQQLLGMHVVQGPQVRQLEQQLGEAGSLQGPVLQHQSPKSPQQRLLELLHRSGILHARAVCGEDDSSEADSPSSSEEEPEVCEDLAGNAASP
Outline: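 HepG2 cells transiently transfected with chimeric NR-Gal4 and GAL4-UAS reporter units, dosed 24 h. Reporter mRNA quantified by RT-PCR, fluorescent labeling, HpaI digestion and capillary electrophoresis; gain-of-signal fit versus DMSO.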

[19] = BSK_3C_Vis: BioMAP Diversity Plus: 3C Assay for Morphology Visualization (AID 2283025); details: primary human endothelial cells (HUVEC);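 further: fitted both ways so gain or loss versus DMSO counts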
Outline: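 Human umbilical vein endothelial cells in the 3C system were imaged by light microscopy 24 h after chemical dosing to record cell morphology. Activity was fitted bidirectionally against DMSO as negative control and baseline; the endpoint serves as a background control.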

Measured: AC50

Chain of E-selectin (Homo sapiens) (P16581 whole entry, looked up): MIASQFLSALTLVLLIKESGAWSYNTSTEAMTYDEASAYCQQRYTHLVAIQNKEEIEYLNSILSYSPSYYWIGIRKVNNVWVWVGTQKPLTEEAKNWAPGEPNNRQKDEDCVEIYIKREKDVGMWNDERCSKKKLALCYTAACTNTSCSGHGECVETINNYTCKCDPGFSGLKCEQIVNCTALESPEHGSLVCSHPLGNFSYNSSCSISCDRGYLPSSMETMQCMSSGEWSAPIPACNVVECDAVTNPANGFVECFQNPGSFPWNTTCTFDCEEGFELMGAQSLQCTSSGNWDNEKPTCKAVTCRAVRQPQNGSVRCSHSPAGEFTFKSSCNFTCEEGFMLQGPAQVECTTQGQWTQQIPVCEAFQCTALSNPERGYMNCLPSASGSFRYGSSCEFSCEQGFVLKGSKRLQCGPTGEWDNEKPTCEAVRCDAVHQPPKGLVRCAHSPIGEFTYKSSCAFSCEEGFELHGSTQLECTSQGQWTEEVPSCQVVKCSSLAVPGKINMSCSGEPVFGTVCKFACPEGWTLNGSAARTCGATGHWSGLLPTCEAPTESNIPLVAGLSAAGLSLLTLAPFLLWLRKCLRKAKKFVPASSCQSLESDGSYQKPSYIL

FC(F)(F)C(F)(F)C(F)(F)C(F)(F)C(F)(F)C(F)(F)C(F)(F)I
not listed: [14] | [15] | [16] | [17] | [18] | [19]
inactive: all other assays above

FC(F)(Br)C(F)(F)C(F)(F)C(F)(F)C(F)(F)C(F)(F)Br
not listed: [1] | [18] | [19]
inactive: all other assays above

O=C(CC(=O)C(F)(F)C(F)(F)F)C(F)(F)F
active: [5] 30 µM and 21.7 µM
not listed: [1] | [15] | [19]
inactive: all other assays above

O=S(=O)(OCC(F)F)C(F)(F)F
not listed: [1] | [2] | [16] | [18] | [19]
inactive: all other assays above

O=S(=O)(OCCOC(F)(F)F)C(F)(F)F
not listed: [1] | [15] | [16] | [18] | [19]
inactive: all other assays above

FC1CC(F)(F)C(F)(F)C1(F)F (stereo not given)
not listed: [1] | [2] | [14] | [15] | [17] | [19]
inactive: all other assays above

O=C(OCCOCCOCCOC(=O)c1ccccc1)c1ccccc1
inactive: [2] | [17]

OCC(F)(F)C(F)(F)C(F)(F)C(F)(F)C(F)(F)C(F)F
not listed: [1] | [2] | [14] | [18] | [19]
inactive: all other assays above

OCC(F)(F)C(F)(F)C(F)(F)C(F)(F)C(F)(F)C(F)(F)F
active: [8] 58.5 µM | [10] 43.6 µM
inactive: [2] | [18] | [3] | [4] | [5] | [6] | [16] | [7] | [17] | [8] | [9] | [10] | [11] | [12] | [13]

c1ccc(B(c2ccccc2)c2ccccc2)cc1
active: [2] 100 µM
inactive: [14] | [18] | [17]

C=CC/C=C/C/C=C/C/C=C/C
active: [2] 100 µM
not listed: [1] | [15] | [16] | [17]
inactive: all other assays above

CC(Cc1ccc(O)c(O)c1)C(C)Cc1ccc(O)c(O)c1 (stereo not given)
inactive: [14] | [17]

O=C(Cl)C(F)(F)C(F)(F)C(F)(F)C(F)(F)C(F)(F)C(F)(F)C(F)(F)C(F)(F)F
inactive: [14] | [3] | [5] | [6] | [16] | [7] | [17] | [10] | [11] | [13]
active: [2] 25.7 µM | [4] 46.4 µM and 46.3 µM and 55 µM | [5] 49.7 µM | [6] 5.95 µM | [16] 41 µM | [8] 45 µM and 50.8 µM and 49.9 µM | [9] 50.8 µM and 51.7 µM and 52 µM | [11] 30 µM | [12] 58.5 µM and 46.6 µM and 47.3 µM

CC(CCl)OP(=O)(OC(C)CCl)OC(C)CCl (stereo not given)
not listed: [1] | [16] | [18]
inactive: all other assays above

FC(F)(F)C(F)(F)C(F)(F)C(F)(F)C(F)(F)C(F)(F)C(F)(F)Br
inactive: [14] | [18] | [3] | [4] | [5] | [6] | [16] | [7] | [17] | [8] | [9] | [10] | [11] | [12] | [13]
active: [13] 1.29 µM

FC(F)(F)C(F)(F)C(F)(F)C(F)(F)C(F)(F)C(F)(F)C(F)(F)C(F)(F)CCS
not listed: [1] | [2] | [15] | [16] | [19]
inactive: all other assays above
